Test [1] can be described thus: Primary qHTS for inhibitors of SARS-S pseudo-typed particle cell entry (AID 1479145). Note: nearly all actives have a fitted effect of over 45% in size. Note: potency is the fitted concentration of half-maximal effect.
The nature of test [2]: Primary qHTS for Huh7 cytotoxicity: counterscreen for inhibitors of MERS-S pseudotyped particle cell entry (AID 1479147).
Test [3] in a line: Primary qHTS for Vero E6 cytotoxicity: counterscreen for inhibitors of SARS-S pseudo-typed particle cell entry (AID 1479150).
Test [4] can be described thus: Primary qHTS for inhibitors of MERS-S pseudo-typed particle cell entry (AID 1479149). Note: nearly all actives have a fitted effect of over 60% in size.

Inconclusive results are not listed. Calls of active or inactive are those of the source. Calls come from the whole dose curve.

The text below walks through data of PubChem BioAssay (NCATS).

Regarding `Nc1nc(Cl)nc2c1ncn2[C@@H]1O[C@H](CO)[C@@H](O)[C@@H]1F`, the Potency in test [1] was 20 µM (active). For the same compound, the Potency result in test [2] and in test [3] was “inactive” in each case.
Regarding `CCc1oc2ccccc2c1C(=O)c1cc(I)c(O)c(I)c1`, the Potency result in test [2], in test [4] and in test [3] was “inactive” throughout.
For `c1ccc2sc(SN3CCOCC3)nc2c1`, the Potency result in test [1], in test [4] and in test [3] was “inactive” each time.
As to `CCn1cc(C(=O)O)c(=O)c2cc(F)c(N3CCNC(C)C3)c(F)c21` (stereo not drawn), the Potency entry in test [1], in test [2] and in test [3] was “inactive” throughout.
With `CC(=O)Nc1c(I)cc(I)c(C(=O)O)c1I`, the Potency entry in test [1], in test [2] and in test [3] was “inactive” each time.
Consider `Cc1cc2nc3c(=O)[nH]c(=O)nc-3n(C[C@H](O)[C@H](O)[C@H](O)CO)c2cc1C`, for which the Potency result in test [2], in test [4] and in test [3] was “inactive” in each case.
